# Measured values published in ChEMBL document CHEMBL1157539, “Thousands of chemical starting points for antimalarial lead identification” (Nature, 2010).
# Assays:
# Assay type in all cases: functional
# [1] = system: Plasmodium falciparum; test: GSK_TCMDC: Inhibition of Plasmodium falciparum 3D7 in whole red blood cells, using parasite LDH activity as an index of growth. Test compounds present at 2uM
# [2] = system: Plasmodium falciparum; test: GSK_TCMDC: Inhibition of Plasmodium falciparum Dd2 in whole red blood cells, using parasite LDH activity as an index of growth. Test compounds present at 2uM
# [3] = system: HepG2; test: GSK_TCMDC: Percent inhibition of human HepG2 cell line. Test compounds present at 10uM.
Structure (SMILES),Inhibition [1] [%],Inhibition [2] [%],Inhibition [3] [%]
O=C(Nc1ccc(Oc2cccnc2)cc1)C1CCN(Cc2cc(Cl)ccc2O)CC1,83,1,37
CC(C)Cn1cc(C2CCN(CCN3CCC(CNC(=O)c4ccc(-c5ccc(C(F)(F)F)cc5)cc4)CC3)CC2)c2ccccc21,100,87,100
CC(C)C[C@@H](NC(=O)OC(C)(C)C)C(=O)Nc1ccc(Cc2ccc(NC(=O)[C@@H](CC(C)C)NC(=O)OC(C)(C)C)cc2)cc1,96,96,8
CCOC(=O)COc1cccc(CNc2ccc3nc(N)nc(N)c3c2)c1,100,99,18
Nc1nc(F)nc2nc[nH]c12,89,25,78
CN(C)CCN(C)Cc1ccc(-c2ccc(NS(=O)(=O)c3cccc4cccnc34)cc2)cc1.O=C(O)C(F)(F)F,93,16,23
O=C(/C=C/c1ccc(Cl)c(Cl)c1)NC1CCC(CN2CCC(c3cc4ccccc4[nH]3)CC2)CC1 (stereo not drawn),96,0,19
Br.CCCC1N=C(N)N=C(N)N1c1ccc(C)c(C)c1 (stereo not drawn),95,0,7
Cc1cccc2nc(-c3ccc(-c4cccc(NC(=O)c5cncn5C)c4)s3)[nH]c12,100,16,13
CC(C)NCc1ccc(-c2cccc(-c3nc4cc(C(F)(F)F)ccc4[nH]3)c2)cc1.O=C(O)C(F)(F)F,100,100,21
Cl.Clc1ccc2c(NCCNc3ccnc4cc(Cl)ccc34)ccnc2c1,100,96,6
O=C(C=Cc1ccc(Cl)c(Cl)c1)NCCCCCN1CCC(CCCNC(=O)c2sc3ccccc3c2Cl)CC1,93,40,99
Cc1nnsc1C(=O)Nc1cccc(-c2cccc(-c3nc4cccc(C)c4[nH]3)c2)c1,99,80,22
CC(C)N1CCN(C(=O)c2ccc(CNCCCN3CCN(c4cccc(Cl)c4Cl)CC3)o2)CC1.Cl,98,36,41
Cn1cncc1C(=O)Nc1ccc(-c2ccc(-c3nc4cc(C(F)(F)F)ccc4[nH]3)cc2)cc1,100,33,24
Brc1cc(Br)c2c(c1)C(NCCCNC1CCNc3c(Br)cc(Br)cc31)CCN2 (stereo not drawn),98,25,18
Cc1cccc(-c2nc3[nH]c(=O)cc(NC(=O)C(C)C)n3n2)c1,96,93,0
COc1ccc(CNC2CCN(C)CC2)cc1-c1ccc(S(=O)(=O)NCc2cccnc2)s1.O=C(O)C(F)(F)F,100,3,10
O=C(Nc1ccc(OC2CCN(Cc3ccc(F)cc3)CC2)c(Cl)c1)c1ccsc1.O=C(O)C(F)(F)F,94,90,5
COc1ccc(-c2nonc2NC(=O)c2ccc(C(C)(C)C)cc2)cc1OC,99,73,0
CCOc1cc(C)ccc1C1CCN(CCCCNC(=O)c2ccc(NC(=O)c3cc(Cl)cc(Cl)c3)cc2)CC1,99,78,4

Structure (SMILES),Inhibition [1] [%],Inhibition [2] [%],Inhibition [3] [%]
CN1CCN(c2ncnc3ccc(NC(=O)Nc4ccc(Cl)c(Cl)c4)cc23)CC1,100,89,7
COc1cccc(-c2nn(C)c3sc(C(=O)NCCN4CCN(c5ccccc5F)CC4)cc23)c1,85,40,9
COc1cc2c(cc1C=CC(=O)N1CCN(Cc3nc(O)c4c(C)c(C)sc4n3)CC1)OC(C)C2 (stereo not drawn),82,87,0
Cc1cc2nc(-c3ccc(SCC(=O)Nc4ccc5c(c4)OCCO5)nc3)[nH]c2cc1C,85,6,17
Cc1nc(NCCc2c[nH]cn2)cc(NCc2ccccc2)n1,100,5,5
O=C(Nc1cccc(CN2CCCN(CC3CCCCC3)CC2)c1)c1cc2ccccc2s1.O=C(O)C(F)(F)F,96,15,29
Cc1nc2c(c(C)nn2C(C)(C)C)c(C)c1CCC(=O)Nc1ccc(CN2CCCC2)cc1,89,5,1
COC(=O)c1c(C#N)c(OC)cc(O)c1CSC[C@@H](CN1CCCCC1)Nc1nc(-c2ccc([N+](=O)[O-])cc2)cs1,100,77,8
N=C1NC(=N)N(OCCCCCCON2C(=N)NC(=N)NC2C=Cc2ccccc2)C(C=Cc2ccccc2)N1 (stereo not drawn),97,94,17
CCN(CC)c1ccc(NC(=S)NC2CCN(CCCCCNC(=O)/C=C/c3ccc(Cl)c(Cl)c3)CC2)cc1,100,58,16
COc1ccc(NC(=O)c2ccc(-c3cc(NC(=O)c4ccnc(N5CCCC5)c4)ccc3C)s2)cc1N1CCN(C)CC1.O=C(O)C(F)(F)F,100,100,15
Cc1ccc(S(=O)(=O)N2CCN(C(=O)c3cc(-c4ccccc4)n[nH]3)CC2)cc1,91,88,0
CCCN(CCC)C(=O)c1cc(C(=O)N[C@@H](Cc2ccccc2)[C@H](O)CNC(C)(C)c2cccc(OC)c2)cc(N2CCCCS2(=O)=O)c1,99,74,16
Cn1nc(-c2cccc(CNCCc3cccs3)c2)c2cnc(NC3CCCC3)nc21,97,0,8
N#Cc1ccc(N(CCOc2ccc(Cl)c(F)c2)Cc2ccccc2C(F)(F)F)cc1C(F)(F)F,100,43,17
C[C@H](Cc1ccc(CCc2ccc(C[C@@H](C)NC[C@H](O)c3cccc(Cl)c3)cc2)cc1)NC[C@H](O)c1cccc(Cl)c1.Cl,95,92,100
S=C(NN=Cc1ccccn1)NC1CC2C=CC1C2 (stereo not drawn),99,96,51
Nc1ncc(-c2ccsc2)cc1-c1nc2ccccc2[nH]1,99,8,33
COc1cc2ccccc2cc1CCNCCCCNCCc1cc2ccccc2cc1OC.CS(=O)(=O)O,99,38,100
CC(C)CNC(=O)c1ccnc(-c2ccc(CNCCCc3ccccc3)cc2)c1.O=C(O)C(F)(F)F,99,22,12
O=C(Nc1cccc(CN2CCCN(Cc3ncc[nH]3)CC2)c1)c1ccc(Cl)c(Cl)c1.O=C(O)C(F)(F)F,100,16,8

Structure (SMILES),Inhibition [1] [%],Inhibition [2] [%],Inhibition [3] [%]
CO/C(=C\C=C\c1cc2cc(Cl)c(Cl)cc2[nH]1)C(=O)NCCCN1CCN(c2cccc(OCC(=O)Nc3ccccc3)c2)CC1,100,81,49
CCCNCc1ccc(-c2ccc(CN(CCOC)C(=O)CCCOCc3ccccc3)cc2)nc1.O=C(O)C(F)(F)F,93,13,0
CC(C)CC(=O)NC1CCN(Cc2c(-c3cccs3)nc3ccccc3c2C(=O)N[C@@H](C)C2CCCCC2)CC1,96,97,0
Fc1ccc2[nH]c(-c3cccc(-c4ccc(CNCCc5ccncc5)cc4)c3)nc2c1.O=C(O)C(F)(F)F,99,100,44
CCNc1cc(C(=O)N[C@@H](Cc2ccccc2)[C@H](O)CNCC(C)C)cc(N2CCCC2=O)c1,98,97,16
CCn1c(-c2nonc2N)nc2cnc(Oc3cccc(NC(=O)c4ccc(OCCN5CCCCC5)cc4)c3)cc21,98,7,16
CCCn1c(=N)c(C(=O)NCCc2ccccc2)cc2c(=O)n3cccc(C)c3nc21,100,64,8
COc1ccc(O)c(Cc2cnc3nc(N)[nH]c(=O)c3c2C)c1.CS(=O)(=O)O,96,6,30
CCCNC(=O)Nc1cc2cc(-c3ccc(CN4CCCC4)cc3)ccc2n2c(C)nnc12,93,11,67
Cc1cc(OCCCN2CCCCC2C)ccc1NC(=O)COc1ccc(Cl)cc1C(=O)c1cc(Cl)cc(C#N)c1 (stereo not drawn),91,14,23
Cc1ccc2c(N/N=C/c3cccc([N+](=O)[O-])c3)cc(C)nc2c1,100,97,33
O=C(Nc1ccc(OC2CCN(Cc3ccccc3)CC2)c(Cl)c1)c1ccco1.O=C(O)C(F)(F)F,96,96,8
CCC(C)NCc1c(O)ccc2c(CNC(C)CC)c(O)ccc12.Cl (stereo not drawn),100,31,14
COc1ccc(CCNCCCCCCNCCc2ccc(Cl)c3ccccc23)cc1OC.Cl,100,28,100
O=C(N/N=C/c1nc2ccccc2[nH]1)c1cccc([N+](=O)[O-])c1,99,82,0
CC1CN(C(=O)c2sc3ccccc3c2Cl)CC(C)O1 (stereo not drawn),100,98,0
O=C(N[C@H]1CCN(Cc2ccc(OCCN3CCNCC3)c(Br)c2)C1)c1ccc(Cl)c(Cl)c1.O=C(O)C(F)(F)F,100,36,69
CCC(O)(C#Cc1c(C)nc(N)nc1N)CC,97,0,63
Cc1nn(-c2cccc(Cl)c2)c2c1C(C(=O)c1ccc3c(c1)OCO3)CC(=O)N2 (stereo not drawn),98,95,5
